Data as given in ChEMBL document CHEMBL4513146, “CO-ADD screening of Karazin Kharkiv National University (Ukraine) compounds”.
Results with a measured potency or affinity are listed apart.

test system: Klebsiella pneumoniae; settings: Concentration 32 ug.mL-1;; ASSAY_TEST Inhibition of Bacterial Growth; detection method Absorption (OD600); MEDIA CAMHB; plate type 384well; NBS; CORNING #3640; time 18 hr

Question: How did the Inhibition turn out when `CCCCc1ccc(NC(=O)Cn2c(=O)c3nnc(CCC)n3c3ccccc32)cc1` was run?
Answer: 6.31%

Question: How did the Inhibition turn out when `O=c1c2nn(Cc3c(F)cccc3Cl)c(=O)n2ccn1-c1ccccc1` was run?
Answer: 15.43%

Question: `CCOC(=O)c1ccccc1NC(=O)Cn1nc2c(Sc3ccccc3)nccn2c1=O` was tested. Which Inhibition did it give?
Answer: 9.77%

Question: Which Inhibition does the source give for `CCCCN(C)c1ccc2nnc(CCc3nc(-c4cc(OC)cc(OC)c4)no3)n2n1` here?
Answer: 6.4%

Question: For `Cc1ccccc1Nc1cc(C)n2c(=O)n(CCOc3ccc(F)cc3)nc2n1`, which Inhibition is on record?
Answer: 9.7%

Question: How did the Inhibition turn out when `Cc1cc2nn(CC(=O)Nc3ccc(F)cc3Cl)c(=O)n2c(Nc2ccc(F)cc2)n1` was run?
Answer: 8.79%

Question: For `O=S(=O)(c1ccc2nncn2c1)N(Cc1ccccc1F)c1ccc2c(c1)OCCO2`, which Inhibition is on record?
Answer: 4.19%

Question: For `CC(C)(C)Sc1ccc2nn(CC(=O)N3CCN(c4ccc(F)cc4)CC3)c(=O)n2n1`, which Inhibition is on record?
Answer: 10%

Question: How did the Inhibition turn out when `COc1ccccc1Cn1c(=O)c2sccc2n2c(=O)n(Cc3c(F)cccc3Cl)nc12` was run?
Answer: 8.3%

Question: `CC(C)Cn1c(=O)c2sccc2n2c(=O)n(Cc3ccccc3Cl)nc12` was tested. Which Inhibition did it give?
Answer: 3.91%

Question: For `COc1cc(OC)c(NC(=O)Cn2nc3c(Sc4cccc(C)c4)nccn3c2=O)cc1Cl`, which Inhibition is on record?
Answer: 10.68%

Question: For `O=C(Cn1nc2c(Sc3cccc(F)c3)nccn2c1=O)Nc1ccc(Br)cc1`, which Inhibition is on record?
Answer: 4.85%

Question: With `Cc1cc2nn(CC(=O)Nc3ccc(F)cc3Cl)c(=O)n2c(Nc2ccccc2C)n1` as the compound, how does the Inhibition read?
Answer: 1.95%

Question: How did the Inhibition turn out when `COc1cccc(Sc2nc3ccccc3n3c(=O)n(CC(=O)Nc4ccccc4)nc23)c1` was run?
Answer: 3.34%

Question: With `CCOc1ccc(NC(=O)Cn2nc3c(Sc4cccc(F)c4)nccn3c2=O)cc1` as the compound, how does the Inhibition read?
Answer: -0.38%

Question: How did the Inhibition turn out when `Cc1ccc(C)c(Cn2nc3c(=O)n(-c4ccc(C)c(C)c4)ccn3c2=O)c1` was run?
Answer: 6.6%

Question: With `O=C(Cn1nc2c(N3CCOCC3)nc3ccccc3n2c1=O)Nc1ccccc1Br` as the compound, how does the Inhibition read?
Answer: 11.27%

Question: With `O=c1c2sccc2n2c(=S)[nH]nc2n1CC1CCCO1` (stereo not drawn) as the compound, how does the Inhibition read?
Answer: 6.97%

Question: For `Cc1ccc(-c2ccc3nn(CC(=O)Nc4c(C)cccc4C)c(=O)n3n2)cc1C`, which Inhibition is on record?
Answer: -0.65%

Question: For `CCc1cccc(NC(=O)Cn2nc3c(Sc4ccc(C)cc4C)nccn3c2=O)c1`, which Inhibition is on record?
Answer: -3.14%

Question: How did the Inhibition turn out when `Cc1cc2nn(CC(=O)NCc3ccc4c(c3)OCO4)c(=O)n2c(Nc2ccccc2C)n1` was run?
Answer: 10.7%

Question: Which Inhibition does the source give for `CCCn1c(=O)c2sccc2n2c(CCC(=O)NCCC34CC5CC(CC(C5)C3)C4)nnc12` here?
Answer: 9.89%

Question: `CC(C)(C)S(=O)(=O)c1ccc2nn(CC(=O)Nc3ccc4c(c3)OCO4)c(=O)n2n1` was tested. Which Inhibition did it give?
Answer: 2.44%

Question: `CCc1nnc2c(S(=O)(=O)N(Cc3ccccc3C)c3ccc(Cl)cc3)cccn12` was tested. Which Inhibition did it give?
Answer: 3.29%

Question: How did the Inhibition turn out when `Cc1ccc(C)c(Cn2nc3c(=O)n(-c4cccc(Cl)c4C)ccn3c2=O)c1` was run?
Answer: 3.77%

Question: For `CCOc1ccc(C(=O)CSc2nnc3c(=O)n(-c4cccc(OC)c4)ccn23)cc1`, which Inhibition is on record?
Answer: 2.62%

Question: With `CCOc1ccc(NC(=O)CSc2nnc3c(=O)n(-c4ccc(OCC)cc4)ccn23)cc1` as the compound, how does the Inhibition read?
Answer: 13.96%

Question: With `O=c1c2nn(Cc3ccccc3Cl)c(=O)n2ccn1-c1ccccc1` as the compound, how does the Inhibition read?
Answer: 1.78%

Question: With `CCc1nnc2c(SCC(=O)Nc3ccc(C(C)=O)cc3)nc3ccccc3n12` as the compound, how does the Inhibition read?
Answer: 9.87%

Question: With `N#Cc1ccccc1NC(=O)Cn1nc2c(Oc3ccccc3)nccn2c1=O` as the compound, how does the Inhibition read?
Answer: 2.81%

Question: Which Inhibition does the source give for `Cc1cc(NC(=O)Cn2nc3ccc(SC(C)(C)C)nn3c2=O)ccc1Br` here?
Answer: 5.26%

Question: With `CCc1nnc2c(S(=O)(=O)N(Cc3ccc(OC)c(F)c3)c3ccccc3)cccn12` as the compound, how does the Inhibition read?
Answer: 7.72%

Question: For `CCC(Sc1nnc2c(=O)n(-c3ccc(C)c(C)c3)ccn12)C(=O)Nc1cc(OC)ccc1OC` (stereo not drawn), which Inhibition is on record?
Answer: 5.57%

Question: `COc1ccc(Cl)cc1NC(=O)CSc1nc2ccccc2n2c(C(C)C)nnc12` was tested. Which Inhibition did it give?
Answer: -0.34%

Question: With `COc1cccc(NC(=O)Cn2nc3c(Sc4ccccc4)nccn3c2=O)c1` as the compound, how does the Inhibition read?
Answer: 2.45%

Question: For `Cc1ccc(CN(c2cc(C)cc(C)c2)S(=O)(=O)c2cccn3c(C)nnc23)cc1`, which Inhibition is on record?
Answer: 1.08%

Question: For `Cc1ccc(Sc2nccn3c(=O)n(CC(=O)Nc4cccc(Cl)c4)nc23)c(C)c1`, which Inhibition is on record?
Answer: 8.68%

Question: `COc1ccc(N(Cc2cccc(F)c2)S(=O)(=O)c2ccc3nnc(C)n3c2)cc1` was tested. Which Inhibition did it give?
Answer: 0.18%

Question: For `Cc1cc2nn(CC(=O)Nc3cc(F)ccc3C)c(=O)n2c(Nc2ccc(F)c(C)c2)n1`, which Inhibition is on record?
Answer: 15.58%

test system: Candida albicans; settings: Concentration 32 ug.mL-1; ASSAY_TEST Inhibition of Fungal Growth; detection method Absorption (OD530)

Question: With `CCCCc1ccc(NC(=O)Cn2c(=O)c3nnc(CCC)n3c3ccccc32)cc1` as the compound, how does the Inhibition read?
Answer: 4.08%

Question: Which Inhibition does the source give for `O=c1c2nn(Cc3c(F)cccc3Cl)c(=O)n2ccn1-c1ccccc1` here?
Answer: 1.25%

Question: With `CCOC(=O)c1ccccc1NC(=O)Cn1nc2c(Sc3ccccc3)nccn2c1=O` as the compound, how does the Inhibition read?
Answer: -1.59%

Question: `CCCCN(C)c1ccc2nnc(CCc3nc(-c4cc(OC)cc(OC)c4)no3)n2n1` was tested. Which Inhibition did it give?
Answer: 9.61%

Question: `Cc1ccccc1Nc1cc(C)n2c(=O)n(CCOc3ccc(F)cc3)nc2n1` was tested. Which Inhibition did it give?
Answer: -1.22%

Question: `Cc1cc2nn(CC(=O)Nc3ccc(F)cc3Cl)c(=O)n2c(Nc2ccc(F)cc2)n1` was tested. Which Inhibition did it give?
Answer: 8.11%

Question: Which Inhibition does the source give for `O=S(=O)(c1ccc2nncn2c1)N(Cc1ccccc1F)c1ccc2c(c1)OCCO2` here?
Answer: 7.13%

Question: How did the Inhibition turn out when `CC(C)(C)Sc1ccc2nn(CC(=O)N3CCN(c4ccc(F)cc4)CC3)c(=O)n2n1` was run?
Answer: 3.9%

Question: How did the Inhibition turn out when `COc1ccccc1Cn1c(=O)c2sccc2n2c(=O)n(Cc3c(F)cccc3Cl)nc12` was run?
Answer: -2.27%

Question: `CC(C)Cn1c(=O)c2sccc2n2c(=O)n(Cc3ccccc3Cl)nc12` was tested. Which Inhibition did it give?
Answer: 1.39%

Question: `COc1cc(OC)c(NC(=O)Cn2nc3c(Sc4cccc(C)c4)nccn3c2=O)cc1Cl` was tested. Which Inhibition did it give?
Answer: 47.09%

Question: `O=C(Cn1nc2c(Sc3cccc(F)c3)nccn2c1=O)Nc1ccc(Br)cc1` was tested. Which Inhibition did it give?
Answer: 1.59%

Question: With `Cc1cc2nn(CC(=O)Nc3ccc(F)cc3Cl)c(=O)n2c(Nc2ccccc2C)n1` as the compound, how does the Inhibition read?
Answer: 30.65%

Question: `COc1cccc(Sc2nc3ccccc3n3c(=O)n(CC(=O)Nc4ccccc4)nc23)c1` was tested. Which Inhibition did it give?
Answer: 1.24%

Question: For `CCOc1ccc(NC(=O)Cn2nc3c(Sc4cccc(F)c4)nccn3c2=O)cc1`, which Inhibition is on record?
Answer: 0.06%

Question: With `Cc1ccc(C)c(Cn2nc3c(=O)n(-c4ccc(C)c(C)c4)ccn3c2=O)c1` as the compound, how does the Inhibition read?
Answer: 1.95%

Question: For `O=C(Cn1nc2c(N3CCOCC3)nc3ccccc3n2c1=O)Nc1ccccc1Br`, which Inhibition is on record?
Answer: 1.17%

Question: How did the Inhibition turn out when `O=c1c2sccc2n2c(=S)[nH]nc2n1CC1CCCO1` (stereo not drawn) was run?
Answer: -1.18%

Question: How did the Inhibition turn out when `Cc1ccc(-c2ccc3nn(CC(=O)Nc4c(C)cccc4C)c(=O)n3n2)cc1C` was run?
Answer: -0.71%

Question: Which Inhibition does the source give for `CCc1cccc(NC(=O)Cn2nc3c(Sc4ccc(C)cc4C)nccn3c2=O)c1` here?
Answer: 5.97%

Question: How did the Inhibition turn out when `Cc1cc2nn(CC(=O)NCc3ccc4c(c3)OCO4)c(=O)n2c(Nc2ccccc2C)n1` was run?
Answer: 2.64%

Question: With `CCCn1c(=O)c2sccc2n2c(CCC(=O)NCCC34CC5CC(CC(C5)C3)C4)nnc12` as the compound, how does the Inhibition read?
Answer: 5.72%

Question: With `CC(C)(C)S(=O)(=O)c1ccc2nn(CC(=O)Nc3ccc4c(c3)OCO4)c(=O)n2n1` as the compound, how does the Inhibition read?
Answer: 1.02%

Question: With `CCc1nnc2c(S(=O)(=O)N(Cc3ccccc3C)c3ccc(Cl)cc3)cccn12` as the compound, how does the Inhibition read?
Answer: 6.38%

Question: With `Cc1ccc(C)c(Cn2nc3c(=O)n(-c4cccc(Cl)c4C)ccn3c2=O)c1` as the compound, how does the Inhibition read?
Answer: 2.62%

Question: Which Inhibition does the source give for `CCOc1ccc(C(=O)CSc2nnc3c(=O)n(-c4cccc(OC)c4)ccn23)cc1` here?
Answer: 7.56%

Question: How did the Inhibition turn out when `CCOc1ccc(NC(=O)CSc2nnc3c(=O)n(-c4ccc(OCC)cc4)ccn23)cc1` was run?
Answer: 2.39%

Question: Which Inhibition does the source give for `O=c1c2nn(Cc3ccccc3Cl)c(=O)n2ccn1-c1ccccc1` here?
Answer: 1.76%

Question: With `CCc1nnc2c(SCC(=O)Nc3ccc(C(C)=O)cc3)nc3ccccc3n12` as the compound, how does the Inhibition read?
Answer: 2.43%

Question: With `N#Cc1ccccc1NC(=O)Cn1nc2c(Oc3ccccc3)nccn2c1=O` as the compound, how does the Inhibition read?
Answer: -0.12%

Question: `Cc1cc(NC(=O)Cn2nc3ccc(SC(C)(C)C)nn3c2=O)ccc1Br` was tested. Which Inhibition did it give?
Answer: 32.86%

Question: For `CCc1nnc2c(S(=O)(=O)N(Cc3ccc(OC)c(F)c3)c3ccccc3)cccn12`, which Inhibition is on record?
Answer: -1.05%

Question: How did the Inhibition turn out when `CCC(Sc1nnc2c(=O)n(-c3ccc(C)c(C)c3)ccn12)C(=O)Nc1cc(OC)ccc1OC` (stereo not drawn) was run?
Answer: 2.66%

Question: For `COc1ccc(Cl)cc1NC(=O)CSc1nc2ccccc2n2c(C(C)C)nnc12`, which Inhibition is on record?
Answer: 58.61%

Question: Which Inhibition does the source give for `COc1cccc(NC(=O)Cn2nc3c(Sc4ccccc4)nccn3c2=O)c1` here?
Answer: 7.99%

Question: For `Cc1ccc(CN(c2cc(C)cc(C)c2)S(=O)(=O)c2cccn3c(C)nnc23)cc1`, which Inhibition is on record?
Answer: -0.03%

Question: Which Inhibition does the source give for `Cc1ccc(Sc2nccn3c(=O)n(CC(=O)Nc4cccc(Cl)c4)nc23)c(C)c1` here?
Answer: 4.74%

Question: Which Inhibition does the source give for `COc1ccc(N(Cc2cccc(F)c2)S(=O)(=O)c2ccc3nnc(C)n3c2)cc1` here?
Answer: 7.1%

Question: How did the Inhibition turn out when `Cc1cc2nn(CC(=O)Nc3cc(F)ccc3C)c(=O)n2c(Nc2ccc(F)c(C)c2)n1` was run?
Answer: 4.23%
